Screening results as filed in PubChem BioAssay.
MITF inh – blocks human microphthalmia-associated transcription factor; O75030; AlphaScreen MITF homodimerization, bead proximity signal; inhibition, % at 2.6 µM; actives 0.91% (n = 650,000); in the data active = inhibition above about 50%
FBW7 activator – human FBW7 E3 ligase activation, primary screen | Q969H0 | AlphaScreen FBW7–phospho-cyclin E peptide binding, activator screen | normalized activity (activation), % at 26.1 µM | actives 0.13% (n = 650,000) | AID 1259310; in the data active = normalized activity above about 1.9%;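 note: purified mutant Fbw7 with reduced substrate affinity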
TEAD-YAP inh – TEAD-YAP interaction inhibition; HEK-TIYL cells, TEAD-Gal4/YAP UAS-luciferase luminescence; inhibition, % at 9.12 µM; actives 1.4% (n = 640,000); in the data active = inhibition above about 32%
GPR151 activ – human GPR151 activation; Q8TDV0; PathHunter beta-arrestin GPR151 cells, luminescence; activation, % at 11.2 µM; actives 1% (n = 650,000); AID 1508602; in the data active = activation above about 4.9%
Large screens that a line does not name were inactive. The list is not random: actives were taken first. Their share in the collection is about 3.4%.

CC(=O)N(C1=C(Nc2ccccc2)C(=O)c2ccccc2C1=O)c1ccccc1	none
C=CCN1C(=O)/C(=C\c2cc(Cl)c(O)c(Cl)c2)C(=O)NC1=S	none
COc1ccc(C(=O)NC(C)(C)C)cc1I	none
COc1ccc(-c2nnc(SCC(=O)NCc3ccccc3)nc2-c2ccc(OC)c(OC)c2)cc1OC	TEAD-YAP inh 47
CCS(=O)(=O)c1ncc(Cl)c(C(=O)Nc2ccc(Cl)cc2)n1	none
COc1ccc(-c2ccc(-c3nnn(CC(=O)NCc4cccs4)n3)cc2)cc1	none
O=C(Cc1nc2scc(-c3ccccc3)c2c(=O)[nH]1)N1CCCC1	none
O=c1cc(-c2ccccc2)oc2c(O)c(O)ccc12	TEAD-YAP inh 43
O=C1N[C@H](Cc2ccc(O)cc2)C(=O)N2CCN(Cc3cccc4ncccc34)C[C@H]12	none
Cc1cc(C(F)(F)F)c(N)c(SCC(=O)Nc2nc3ccccc3s2)n1	TEAD-YAP inh 65.4
CCC(CO)Nc1ccc2ncc(-c3cccc(OC)c3)n2n1 (centres undefined)	TEAD-YAP inh 57
CCOC(=O)c1c(-c2cnn(C)c2)ccc2cnc(Nc3ccc(-n4cnc(N5CCOCC5)n4)cc3)nc12	TEAD-YAP inh 98
NC(=O)c1sc2nc3c(c(-c4cccs4)c2c1N)CCC3	TEAD-YAP inh 44
COc1cc(CO)ccc1OCc1cccc(F)c1	none
COc1cc(Nc2cc(N3CCN(c4ccccn4)CC3)ncn2)cc(OC)c1OC	none
CCOc1cc(C#N)c(NC(=O)c2ccncc2)cc1OCC	none
COc1cc(NC(=O)c2ccc(-c3ccc(N4CCN(C)CC4)cc3)s2)cc(OC)c1OC	TEAD-YAP inh 62
Cc1ccc([N+](=O)[O-])cc1S(=O)(=O)Nc1cc(SCC(=O)O)c(O)c2ccccc12	MITF inh 65.3
COc1ccccc1-n1c(SCC(=O)Nc2ccccc2F)nnc1-c1cccnc1	TEAD-YAP inh 58.3
O=c1cc2oc3cc(O)c(O)cc3c(-c3ccccc3[N+](=O)[O-])c-2cc1O	MITF inh 114
CCN(CC)C(=O)c1c(NC(=O)c2cccs2)sc2c1CCC2	TEAD-YAP inh 36
CS(=O)(=O)Nc1cccc(-c2ccnc(Nc3ccc(-n4cncn4)cc3)n2)c1	TEAD-YAP inh 90.5
Cc1cc(CSC(=N)N)c(O)c(C(C)(C)C)n1	none
Cc1ccn2cc(-c3ccc(Cl)cc3)nc2c1	TEAD-YAP inh 78.4
COc1cccc(CCc2nc3c(OC)cc(-c4cn[nH]c4)cc3c(=O)[nH]2)c1	TEAD-YAP inh 36.4
CCOc1ccc(NC(=O)c2ccc(F)c(S(=O)(=O)N(Cc3ccco3)CC3CCCO3)c2)cc1 (centres undefined)	TEAD-YAP inh 46
CCN1C=C/C(=C/C=c2/s/c(=C\c3sc(-c4ccccc4)c(-c4ccccc4)[n+]3CC)n(CC)c2=O)c2ccccc21	FBW7 activator 2.0
O=C1C2C(c3ccc(Cl)cc3)OC3(C(=O)c4ccccc4C3=O)C2C(=O)N1c1ccc(Cl)c(Cl)c1 (centres undefined)	none
Cc1ccc(S(=O)(=O)Oc2ccccc2/C=N/NC(N)=S)cc1	TEAD-YAP inh 60.5
COc1ccc(-c2cnn3ccc(Nc4ccc(O)cc4)nc23)cc1	none
COc1cccc(/C(O)=C/c2nc3ncc(Br)cc3[nH]c2=O)c1	none
COc1cc(CN2CCN(Cc3cccc(Cl)c3)CC2)cc2c1OCO2	none
CCNc1nc(Nc2ccc3c(c2)OCO3)c2ncn(C(C)C)c2n1	none
Cc1ccn2cc(-c3ccc([N+](=O)[O-])cc3)nc2c1	none
OCc1ccccc1-c1cnn2c(NCc3ccc(F)cc3)ccnc12	none
O=c1cc(-c2ccccc2)oc2cc(O)c(O)cc12	TEAD-YAP inh 70
Cc1ccnc(NC(c2cccc(C)n2)c2ccc3cccnc3c2O)c1 (centres undefined)	none
Cc1cc(C)cc(NC(=O)C2C3C=CC4(O3)C2C(=O)N(CCc2ccccc2)C4C(=O)NC2CCCC(C)C2C)c1 (centres undefined)	none
Cc1cc(=O)oc2c(C(C)O)c(O)ccc12 (centres undefined)	none
O=C(Cn1ncc2ccccc21)N1CCCC1	none
c1ccc(Nc2nc(N3CCC(N4CCOCC4)CC3)nc3c2ncn3-c2ccsc2)cc1	TEAD-YAP inh 33
CC(C)[C@@H](CO)Nc1ccc2ncc(-c3ccco3)n2n1	TEAD-YAP inh 53
COc1ccc(/C=N/NC(=O)c2cc(C)[nH]n2)c(OC)c1	FBW7 activator 2.3
Cc1ccc(NC(=O)c2cc(S(=O)(=O)N3CCCCC3)ccc2F)cc1Cl	none
O=C(NCc1cccc(C(F)(F)F)c1)C1CCN(c2ccc(Nc3ccncn3)nn2)CC1	none
COc1ccc(C2=CC(c3ccc(OC)c(OC)c3)n3ncnc3N2)cc1 (centres undefined)	TEAD-YAP inh 43
O=C(O)C(Cc1ccccc1[N+](=O)[O-])=Nc1ccccc1C(=O)O	none
CC(C)C(=O)Nc1ccc2oc(-c3ccccc3F)nc2c1	TEAD-YAP inh 71.8
COc1ccc(-c2ccc(C)c(NC(=O)Cc3ccc(OC)c(OC)c3)c2)nn1	TEAD-YAP inh 64
O=C1c2cccc(N3CCCC(C(=O)N4CCC[C@H]4CO)C3)c2C(=O)N1C1CCCC1 (some centres undefined)	none
